Results on 17 compounds are retold here after PubChem BioAssay.

Each structure is given as a SMILES string. Active and inactive are the calls of the source.

Experiment [1] concerns the target Albumin (Bos taurus) (UniProt P02769). The experiment is described as follows: compounds binding labelled BSA control protein – biochemical, small-molecule microarray, Alexa647 label, 635/667 nm fluorescence, artefact control for SMM control protein annotation, profiling panel (AID 1118).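 Note: score merges 667 nm emission intensity and signal-to-noise per printed compound spot.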 Conditions: BSA-A647 binding, fluorescence 635 nm, higher = more signal.
Experiment [2] is described as follows: probe aXIP binding to arrayed compounds – biochemical, NeuroSMM set, 635/667 nm fluorescence, primary screen (AID 1119).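 Note: probe is the protein aXip251-270 applied at 1 µg/mL to compound-printed slides; binding of probe to printed compounds measured as 667 nm fluorescence plus signal to noise.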 As to conditions: small-molecule microarray, higher = more signal, called active from +8 up or from −8 down.
Experiment [3] in a line: probe aNOTCH3 binding on compound microarray – biochemical, small-molecule microarray, 635/667 nm fluorescence, primary screen (AID 1120).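 Note: probe is a biotin-tagged antibody raised against NOTCH3 rather than NOTCH3 protein; score merges spot fluorescence near 667 nm with spot signal to noise.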 As to conditions: higher = more signal.
A short description of experiment [4]: probe aNOTCH2 binding on compound microarray – biochemical, small-molecule microarray, 635/667 nm fluorescence, primary screen (AID 1121).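 Note: score merges feature fluorescence read at 667 nm with its signal to noise.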 As to conditions: higher = more signal.
Experiment [5] deals with Carbonic anhydrase 2 (Homo sapiens) (UniProt P00918). Nature of the experiment: compounds binding carbonic anhydrase 2 – biochemical, small-molecule microarray, Alexa647-labelled CAII, profiling panel (AID 1122). As to conditions: CAII-A647 binding fluorescence, higher = more signal.
A short description of experiment [6]: COS7 lysate on small-molecule microarray, probe aHis, 635 nm (AID 1123).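 Note: z-score combines 667nm fluorescence intensity with signal-to-noise per printed compound spot.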 Conditions: COS7 cell lysate, fluorescence, higher = more signal.
Experiment [7] can be described thus: probe aLAP1 signal on lysate-treated microarray – cell lysate, small-molecule microarray, COS7 lysate, primary screen (AID 1124).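 Note: lysate comes from COS7 cells expressing LAP1 and is applied at 0.3 µg/mL; score merges spot fluorescence near 667 nm with signal-to-noise over triplicate slides.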 As to conditions: probe aLAP1, fluorescence, higher = more signal.
In experiment [8] the test system is Sam68 (KHDRBS1). The experiment is described as follows: compounds binding KHDRBS1 protein – biochemical, small-molecule microarray, 635 nm fluorescence, primary screen (AID 1125).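 Note: score merges 667 nm channel intensity with signal to noise over triplicate slides.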 As to conditions: higher = more signal.
Experiment [9] relates to Chordin-like protein 2 (CHRDL2). The experiment is described as follows: compounds binding chordin-like 2 – biochemical, small-molecule microarray, 635 nm fluorescence, primary screen (AID 1126).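 Note: printed compound slides probed with Chrdl2 protein at 4 µg/mL for 1 h at 4 C; score merges 667 nm emission intensity with signal to noise over three replicate slides.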 As to conditions: fluorescence 635 nm, higher = more signal.
In experiment [10] the target is Concanavalin-A (Canavalia ensiformis) (UniProt P02866). The experiment is described as follows: compounds binding concanavalin A lectin – biochemical, small-molecule microarray, Alexa647 label, 635 nm, artefact control for SMM control protein annotation, primary screen (AID 1127).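 Note: z combines 667 nm emission intensity with signal-to-noise across three replicate slides.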 Conditions: ConA-A647 binding fluorescence, higher = more signal.
Concanavalin-A (Canavalia ensiformis), sequence (P02866 whole entry, looked up): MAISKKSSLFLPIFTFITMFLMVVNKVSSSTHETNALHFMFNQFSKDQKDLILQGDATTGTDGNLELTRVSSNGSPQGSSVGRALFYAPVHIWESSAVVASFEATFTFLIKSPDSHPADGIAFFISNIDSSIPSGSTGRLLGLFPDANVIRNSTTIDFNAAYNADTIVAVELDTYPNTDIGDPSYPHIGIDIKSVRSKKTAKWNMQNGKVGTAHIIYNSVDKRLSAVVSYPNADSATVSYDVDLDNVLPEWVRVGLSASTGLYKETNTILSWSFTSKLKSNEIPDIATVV

Albumin (Bos taurus), sequence (P02769 whole entry, looked up): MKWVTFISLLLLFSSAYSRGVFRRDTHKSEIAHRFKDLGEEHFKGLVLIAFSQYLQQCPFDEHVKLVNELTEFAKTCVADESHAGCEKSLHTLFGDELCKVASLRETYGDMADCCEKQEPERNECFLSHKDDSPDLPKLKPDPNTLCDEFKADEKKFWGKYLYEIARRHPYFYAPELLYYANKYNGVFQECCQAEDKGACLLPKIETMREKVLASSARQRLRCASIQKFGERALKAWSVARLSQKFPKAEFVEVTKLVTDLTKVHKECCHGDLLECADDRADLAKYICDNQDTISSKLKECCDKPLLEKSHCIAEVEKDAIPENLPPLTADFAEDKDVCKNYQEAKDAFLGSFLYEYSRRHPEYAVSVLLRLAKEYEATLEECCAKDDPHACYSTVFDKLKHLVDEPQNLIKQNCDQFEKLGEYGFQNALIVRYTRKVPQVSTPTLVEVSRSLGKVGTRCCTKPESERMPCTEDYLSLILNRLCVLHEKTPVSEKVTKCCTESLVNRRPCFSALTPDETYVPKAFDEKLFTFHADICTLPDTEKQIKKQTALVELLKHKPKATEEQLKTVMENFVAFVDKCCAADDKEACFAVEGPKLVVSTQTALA

For the compound `CCOC(=O)[C@H](CC(C)C)NC(=O)CCC1CC(OC(=O)NCCc2ccc(F)cc2)CC2(CCCC(COC(=O)NCCc3ccccc3OC)O2)O1` (stereo not given in full), the composite z-score is 0.788 in experiment [1]; -0.0647 in [3]; -0.0781 in [4]; 0.56 in experiment [5]; 0.907 in [6]; 0.419 in experiment [7]. Moreover, the composite z-score in experiment [8] is 1.29; in experiment [9], 0.337; in experiment [10], 1.09. Further, the composite Z-score in experiment [2] was 0.0516 (inactive).

For the compound `COC(=O)[C@@H]1CC[C@H](C)[C@@H](c2ccc(C)cc2)N1C(=O)c1ccc(C=NOCC[C@@H]2C=C[C@H](OC(C)=O)[C@@H](COC(C)=O)O2)cc1`, the composite z-score in experiment [1] was -0.129; in [3], 0.088; in experiment [4], -0.1; in [5], -0.0127; in experiment [6], 0.148; in experiment [7] it was -0.552. Besides, the results for the composite z-score in [8], in experiment [9] and in experiment [10] were 0.926, 0.772 and 0.658, respectively. In addition, the composite Z-score in [2] is -0.2 (inactive).

As for `O=C1C[C@@H](O)[C@@H](O)[C@@H]2[C@@H]3C(=O)N(c4cccc(Oc5ccccc5)c4)C(=O)[C@@H]3CC[C@H]12`, the composite z-score in [1] was 0.332; in experiment [3], -0.085; in [4] it was -0.137; in [5] it was -0.0963; in experiment [6], 0.104; in experiment [7], 0.183. The composite z-score in experiment [8] came out at 0.21; in experiment [9], 0.455; in experiment [10] it was 0.505. For the same compound, in [2], the composite Z-score was 0.454 (inactive).

On to `CC(C)(C)N1C(=O)[C@H]2[C@H]3[C@H](O)[C@H](O)CC(=NO[C@@H]4O[C@H](CO)[C@@H](O)[C@H](O)[C@H]4O)[C@H]3CC[C@H]2C1=O`, for which the composite z-score in experiment [1] is -0.383; in [3] it was 0.0864; in experiment [4] it was 0.0037; in experiment [5] it was 0.182; in experiment [6], 0.276; in experiment [7], -0.12. Also, the composite z-score in experiment [8] was 0.217; in [9], 0.926; in [10] it was -0.409. For the same compound, in experiment [2], the composite Z-score is 0.674 (inactive).

On to `CC(CCN1CCCc2nc(C)c(C)cc21)=NOC(C)CN1CCCCc2nc(C)c(C)cc21` (stereo not given), for which the composite z-score in [1] was -0.0931; in experiment [3], 0.539; in experiment [4] it was 0.101; in experiment [5], 0.618; in experiment [6] it was 0.84; in [7], 0.247. Besides, the figures for the composite z-score in [8], in [9] and in [10] were 1.3, 1.06 and 1.01, respectively. Further, the composite Z-score in [2] was 1.62 (inactive).

On to `COc1ccc(O[C@H]2C=C[C@@H](c3ccccc3)O[C@@H]2COC(=O)CCC(C)=NOC(C)CN2CCCc3nc(C)c(C)cc32)cc1` (stereo not given in full), for which the composite z-score in experiment [1] was 0.247; in [3], 0.0013; in experiment [4], -0.106; in experiment [5] it was 0.21; in [6] it was 0.676; in experiment [7], 0.304. Further, the composite z-score was 1.31 in [8], 0.43 in experiment [9] and 1.01 in experiment [10]. Further, the composite Z-score in experiment [2] was 1.32 (inactive).

For the compound `C=CC[C@@H]1C=C[C@H](ON=C(C)CCN2CCc3nc(-c4ccccc4)c(-c4ccccc4)cc3C2)[C@@H](CO)O1`, the composite z-score in [1] is 0.585; in experiment [3], -0.0362; in experiment [4], -0.0995; in experiment [5] it was 0.1; in experiment [6], 1.6; in experiment [7] it was -0.0995. Moreover, the composite z-score in experiment [8] was 1.31; in experiment [9], 0.321; in [10], 0.967. The composite Z-score in [2] is 0.364 (inactive).

For the compound `COC(=O)[C@H](C)NC(=O)CCC1CC(OC(=O)NCc2ccc3c(c2)OCO3)CC2(CCCC(COC(=O)NCc3cccc(C(F)(F)F)c3)O2)O1` (stereo not given in full), the composite z-score in experiment [1] was 0.133; in [3], -0.0014; in experiment [4], -0.133; in experiment [5], 0.424; in experiment [6], 1.08; in [7], 0.234. Also, the composite z-score amounted to 1.02 in experiment [8], 0.301 in experiment [9] and 0.746 in [10]. Besides, in experiment [2], the composite Z-score is 0.298 (inactive).

Regarding `CCOC(=O)NN=C1C[C@@H](O)[C@@H](O)[C@@H]2[C@@H]3C(=O)N([C@@H](C)c4ccccc4)C(=O)[C@@H]3CC[C@@H]12`, the composite z-score in [1] is -0.899; in [3], 0.119; in experiment [4], -0.0968; in [5] it was -0.0526; in [6], -0.374; in [7], 0.129. Also, the composite z-score in experiment [8] is 1.23; in experiment [9], 1.02; in experiment [10], -1.09. In experiment [2], the composite Z-score was -0.491 (inactive).

Take `CC(CCN1CCCCc2nc(C)c(C)cc21)=NO[C@H](C)c1cn([C@H](CO)Cc2ccccc2)nn1`: the composite z-score in [1] was 0.583; in experiment [3], -0.0076; in [4], -0.135; in experiment [5], -0.274; in experiment [6] it was 0.558; in experiment [7] it was -0.129. Besides, the composite z-score came to 0.321 in [8], 1.32 in experiment [9] and 0.0631 in experiment [10]. For the same compound, the composite Z-score in experiment [2] is 0.26 (inactive).

Take `CCc1cc2c(nc1CC)CCN(CCC(C)=NO[C@@H](C)c1cn([C@H](CO)Cc3ccccc3)nn1)C2`: the composite z-score in experiment [1] is -0.0957; in experiment [3] it was -0.0072; in experiment [4] it was -0.0956; in [5], 0.317; in experiment [6], -0.0909; in [7], 0.12. Besides, the composite z-score is -0.0161 in experiment [8], 0.231 in experiment [9] and 0.0209 in experiment [10]. The composite Z-score in [2] was 0.117 (inactive).

On to `COc1cccc([C@@H]2Oc3ccc(OC)cc3C(=O)[C@H]2O)c1`, for which the composite z-score in [1] is 0.78; in [3] it was -0.0377; in experiment [4] it was -0.119; in experiment [5], 0.445; in experiment [6], -0.279; in experiment [7] it was 0.158. In addition, the composite z-score in experiment [8] came to 0.325; in [9], 0.488; in experiment [10], 0.711. In addition, the composite Z-score in [2] is 0.0773 (inactive).

For the compound `CO[C@@H]1COC(=O)[C@@H](C)NC(=O)CC=C[C@@H](C)[C@H](NS(=O)(=O)c2ccc(C)cc2)COC(=O)[C@H](C)NC(=O)CC=C[C@H]1C`, the composite z-score in experiment [1] was -1.05; in [3], -0.0647; in [4], -0.184; in experiment [5], -0.333; in [6], -0.634; in [7], -0.192. Also, the composite z-score was 0.643 in experiment [8], 1.16 in experiment [9] and -1.05 in [10]. Further, the composite Z-score in [2] was 1.05 (inactive).

On to `O=C1C2=CC[C@H]3C(=O)N(c4cccc(Oc5ccccc5)c4)C(=O)[C@H]3[C@H]2[C@H](O)[C@@H]2O[C@H]12`, for which the composite z-score in experiment [1] is -0.0451; in [3], 0.0179; in experiment [4], -0.132; in experiment [5], -0.146; in experiment [6] it was 0.19; in [7] it was -0.0224. For the same compound, the results for the composite z-score in experiment [8], in experiment [9] and in experiment [10] were 0.645, 0.625 and 0.443, respectively. Further, the composite Z-score in experiment [2] is -0.0708 (inactive).

Turning to `CC(C)=CCCC(C)=CCON=C1C[C@@H](O)[C@@H](O)[C@@H]2[C@@H]3C(=O)N(c4cccc(Oc5ccccc5)c4)C(=O)[C@@H]3CC[C@@H]12`, the composite z-score is 0.633 in [1]; -0.0026 in experiment [3]; -0.0686 in experiment [4]; 0.112 in experiment [5]; 0.956 in experiment [6]; -0.0676 in experiment [7]. The composite z-score is 0.877 in experiment [8], 0.418 in experiment [9] and 0.0876 in experiment [10]. Moreover, the composite Z-score in [2] is -0.174 (inactive).

Take `CCOC(=O)[C@H](CC(C)C)NC(=O)CCC1CC(OC(=O)NCc2cccc3ccccc23)CC2(CCCC(COC(=O)NCCC(C)C)O2)O1` (stereo not given in full): the composite z-score in experiment [1] is 0.352; in [3], -0.147; in experiment [4] it was -0.153; in experiment [5], 0.562; in experiment [6], 0.795; in experiment [7], -0.104. For the same compound, the composite z-score in experiment [8] was -0.0361; in [9], 0.443; in experiment [10] it was 0.0178. The composite Z-score in experiment [2] was -0.136 (inactive).

With `CON=C1[C@H]2CCn3c(=O)n(-c4ccccc4)c(=O)n3[C@H]2[C@H](O)[C@@H]2O[C@H]12`, the composite z-score in experiment [1] is 0.103; in experiment [3], -0.0006; in experiment [4], -0.121; in experiment [5] it was 0.0479; in experiment [6] it was -0.364; in [7], 0.0879. Moreover, the composite z-score came to 0.689 in experiment [8], 0.501 in experiment [9] and 0.217 in experiment [10]. Also, in experiment [2], the composite Z-score was 0.119 (inactive).
